# Measured values as given in ChEMBL document CHEMBL3433997, “St. Jude Leishmania screening dataset” (2016).
# Legend:
# Format in all cases: functional
# [1] = molecular target: Solute carrier family 2, facilitated glucose transporter member 1 (Homo sapiens) (UniProt P11166); assay: ST_JUDE_LEISH: Cytotoxicity at 2uM final concentration against transgenic Leishmania Mexicana promastigotes LmGLUT1 that are glucose transport deficient and complemented with the human glucose transporter GLUT1. Activity is measured by DNA content using SYBR green in vitro
# Chain of Solute carrier family 2, facilitated glucose transporter member 1 (Homo sapiens) (P11166 whole entry): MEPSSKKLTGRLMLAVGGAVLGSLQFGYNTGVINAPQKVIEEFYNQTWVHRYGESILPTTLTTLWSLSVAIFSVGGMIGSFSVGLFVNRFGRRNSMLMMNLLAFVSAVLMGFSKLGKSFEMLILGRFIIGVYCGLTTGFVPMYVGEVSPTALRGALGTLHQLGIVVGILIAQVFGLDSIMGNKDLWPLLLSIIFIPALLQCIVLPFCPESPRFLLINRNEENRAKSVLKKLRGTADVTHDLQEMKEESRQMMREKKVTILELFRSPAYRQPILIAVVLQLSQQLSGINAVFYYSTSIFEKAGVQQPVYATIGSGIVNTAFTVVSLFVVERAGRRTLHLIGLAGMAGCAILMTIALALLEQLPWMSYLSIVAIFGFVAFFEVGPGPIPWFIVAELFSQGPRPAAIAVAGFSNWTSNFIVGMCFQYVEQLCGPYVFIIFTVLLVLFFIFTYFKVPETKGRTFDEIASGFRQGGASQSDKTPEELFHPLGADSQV
# [2] = molecular target: Hexose transporter 1 (Plasmodium falciparum) (UniProt O97467); assay: ST_JUDE_LEISH: Cytotoxicity at 2uM final concentration against transgenic Leishmania Mexicana promastigotes LmPfHT that are glucose transport deficient and complemented with the Plasmodium falciparum hexose transporter. Activity is measured by DNA content using SYBR green in vitro
# [3] = molecular target: Glucose transporter (Leishmania mexicana) (UniProt O61059); assay: ST_JUDE_LEISH: Cytotoxicity at 2uM final concentration against transgenic Leishmania Mexicana promastigotes LmGT2 that are glucose transport deficient and complemented with the L. Mexicana glucose transporter 2. Activity is measured by DNA content using SYBR green in vitro
SMILES,inhibition [1] [%],inhibition [2] [%],inhibition [3] [%]
CC(NCCC1CCC(NC(=O)N[C@H](C)C(O)(c2ccccc2)c2ccccc2)CC1)c1cccc2ccccc12 (stereo partly drawn),16.8,16.2,13.4
CCNc1cc(C)nc(Nc2ccc(NC(=O)Cc3ccc(OC)cc3)cc2)n1,10.8,10.1,4.74
Clc1ccc(-c2[nH]c3ccccc3c2CN2CCC(N3CCCCC3)CC2)cc1,15.2,14.7,15.2
Nc1nc(N)c2cc(CNc3ccc(Cl)c(Cl)c3)ccc2n1,8.27,6.41,-0.28
Cc1cccc2nc(-c3cccc(-c4ccc(CNCc5ccc(S(C)(=O)=O)cc5)cc4)c3)[nH]c12,11.9,6.88,7.97
COc1ccc2ncc(F)c(CCN3CCC(NCc4cc(C)c5c(c4)OCCO5)CC3)c2n1,11.1,15.4,5.07
COc1c(C2CCN(CCCCNC(=O)c3cc(-c4ccc(Cl)cc4)oc3C)CC2)ccc2c1CCCC2,9.04,9.78,5.26
COc1ccc(Nc2nccc(N3CCC(NC(=O)C(C)c4ccc(Cl)cc4)CC3)n2)cc1 (stereo not drawn),0.43,0.07,0.26
O=C(NCCCN1CCC(N2CCCCC2)CC1)c1ccc2nc(N3CCCCC3)sc2c1,5.78,8.39,8.02
Cc1cc(=O)[nH]c(-n2nc(C)cc2NC(=O)CC(c2ccccc2)c2ccccc2)n1,14.8,23.1,-1.63
CCCCCCN1CCCN(Cc2ccc(C(=O)Nc3ccc(C(C)(C)C)cc3)cc2)CC1,4.82,1.84,5.5
COc1ccccc1N1CCN(CCCCNC(=O)c2ccc(NC(=O)c3ccc4ccccc4c3)cc2)CC1,0.49,1.01,-0.43
CCCCCCC(C)c1cc(O)c2c(c1)OC(C)(C)C=C2c1ccncc1 (stereo not drawn),1.01,-0.62,0.58
FC(F)(F)c1ccc(NC(=S)N2CCC(CCN3CCC(c4c[nH]c5ccccc45)CC3)CC2)cc1,5.27,3.8,5.31
Cc1ccc2[nH]c(-c3ccc(C=CC(=O)NCc4ccc(Cl)c(Cl)c4)cc3)nc2c1,10.3,9.48,4.93
COc1cc(F)c2nccc([C@@H](O)CN3CCC(NCc4nc5cccc(F)c5[nH]4)CC3)c2c1,6.27,0.25,3.66
N#Cc1nc2ccc(OCCN(Cc3ccccc3C(F)(F)F)c3ccc(C#N)c(C(F)(F)F)c3)cc2s1,9.32,6.39,8.4
CCCCCCCCc1nc(C)c(Br)c(O)c1Br,3.91,5.98,0.8
Cc1cc(N[C@@H](Cc2ccccc2)C(=O)NCCc2ccccc2)nc(NCCc2ccc(F)cc2)n1,-1.91,-1.86,-1.12
COc1c(C2CCN(CCN3CCC(CNC(=O)c4ccc(-c5ccc(C#N)cc5)cc4)CC3)CC2)ccc2c1CCCC2,3.97,8.83,8.54
O=C(/C=C/c1ccc(Cl)c(Cl)c1)N1CCC(CN2CCC(Cc3c[nH]c4ccccc34)CC2)CC1,4.43,4.8,3.96
O=C(Nc1ccc(Cl)cc1)c1ccc(S(=O)(=O)NCC2CCN(CC3CCCCC3)CC2)cc1,2.97,1.04,1.4
N#Cc1cccc(C(=O)Nc2cccc(-c3cccc(CN4CCNCC4)c3)c2)c1,4.13,6.34,3.25
Cc1ccnc(NC(c2cccc(Cl)c2Cl)c2ccc3cccnc3c2O)c1 (stereo not drawn),2.69,5.15,-0.63

SMILES,inhibition [1] [%],inhibition [2] [%],inhibition [3] [%]
COc1ccc(-c2nc(NCc3ccccc3)c3cc(OC)c(OC)cc3n2)cc1,10.8,12.1,4.38
O=C(/C=C/c1cccc(Cl)c1)Nc1ccc2nc(CN3CCCC3)ccc2c1,3.42,5.45,3.23
Nc1cccc(CNCc2cccc(-c3ccc(-c4nc5cc(C(F)(F)F)ccc5[nH]4)cc3)c2)c1,4.8,6.83,3.77
O=C(Nc1ccc(Cl)cc1)c1ccc(CN2CCCN(Cc3cccc(F)c3)CC2)cc1,-0.02,5.11,3.31
O=C(NC1CCC(N2CCCC(OCc3ccccc3)C2)CC1)c1cc2ccccc2[nH]1 (stereo not drawn),0.93,3.87,-1.89
COc1ccccc1N1CCN(CCCCNC(=O)c2ccc(NC(=O)c3cc(Cl)cc(Cl)c3)cc2)CC1,2.07,3.24,2.92
CCCC(=O)Nc1ccc(Cl)c(NC(=O)COc2cc(C)ccc2C(C)C)c1,9.77,8.41,8.05
CCCN(CC1CC1)c1ncc(-c2cccc(CNCCC3CCCN3C)c2)cn1 (stereo not drawn),98.4,26.8,104
COc1cc(Cc2cnc(N)nc2N)ccc1OCc1ccc(-c2csnn2)cc1,9.75,9.64,11.7
CCc1ccc(NC(=O)c2ccc(CN3CCCN(Cc4cccs4)CC3)cc2)cc1,13.8,12.6,14.9
O=c1c(NCCCN(Cc2ccc(F)cc2)c2ccccn2)c(NCc2ccncc2)c1=O,4.35,3.53,5.17
Cc1cc(OCc2ccncc2)cc2c1C(=O)CC(C)(C)O2,-0.52,2.18,0.39
O=C(CCc1c[nH]cn1)Nc1ccc(-c2ccc(-c3nc4cc(F)ccc4[nH]3)cc2)cc1,1.4,1.73,1.81
O=C(Nc1ccc(Cl)c(Cl)c1)N1CCC(CNCc2cccc([N+](=O)[O-])c2)CC1,3.92,4.18,5.3
N=C(N)Nc1nc(-c2cccc(NC(=O)C(F)(F)F)c2)cs1,2.35,2.8,3.35
O=S(=O)(c1cc(Cl)sc1Cl)N(CCC(O)(C(F)(F)F)C(F)(F)F)Cc1cccc(O)c1,0.79,0.45,2.62
Cn1nc(-c2ccc(CN[C@@H]3CCc4ccc(O)cc43)cc2)c2cnc(NCCCN3CCCC3)nc21,1.97,0.42,1.31
O=c1nc(NCCCCCN2CCC(c3c[nH]c4ccccc34)CC2)[nH]cc1Cc1ccc(Cl)c(Cl)c1,2.65,2.12,2.08
CCCCCCCN1CC[C@@H](CCC(O)c2ccnc3ccc(OC)cc23)[C@@H](CC)C1 (stereo partly drawn),-0.47,0.63,0.73
O=C(Nc1cccc2ccccc12)N1CCc2cc3nccc(N4CCN5CCC[C@H]5C4)c3cc21,5.08,2.82,4.23
Cc1cc(F)ccc1-c1nc(NCCCN2CCCC2=O)nc2c1ccc(=O)n2-c1c(F)cccc1F,15.4,12.9,11.1
O=C(Nc1cccc(CN2CCCN(Cc3ncc[nH]3)CC2)c1)c1ccc(Cl)c(Cl)c1,2.9,3.94,5.79
Cc1cccc2nc(-c3ccc(-c4ccc(NC(=O)CN5CCN(C)CC5)cc4)s3)[nH]c12,-0.59,-1.98,-1.35
CCCCCCNCCOc1ccc(-c2nc(-c3ccccc3)c(-c3ccccc3)[nH]2)cc1,4.61,1.32,1.62

SMILES,inhibition [1] [%],inhibition [2] [%],inhibition [3] [%]
CN1CCCN(Cc2cccc(-c3ccc(NC(=O)c4cccc(C#N)c4)cc3)c2)CC1,28.9,12.9,9.31
O=C(Nc1ccc(N2CCN(c3ncccc3C(F)(F)F)CC2)nc1)c1cccs1,2.6,3.03,0.38
O=C(Nc1ccc2c(ccn2C2CCCN(Cc3cc(F)cc(F)c3F)CC2)c1)c1ccco1 (stereo not drawn),1.97,-3.49,2.17
CC(=O)Nc1cccc(C(=O)Nc2cccc(-c3ccc(-c4nc5cccc(C)c5[nH]4)cc3)c2)c1,0.33,1.27,4.99
O=C1O[C@H](c2ccccc2)[C@H](c2ccccc2)N(C(=O)OCc2ccccc2)[C@H]1Cc1ccccc1C1CCCC1,1.05,2.14,1.27
O=C(CN1CCCC1)Nc1cccc(C(=O)Nc2cccc(C(F)(F)F)c2)c1,1.71,1.57,3.18
CN(c1ccc(NC(=O)Nc2cc(C(F)(F)F)ccc2F)cc1)c1ccnc(NCCN2CCCC2)n1,5.11,4.8,4.41
COc1ccc2nccc(N/N=C/c3cccc([N+](=O)[O-])c3)c2c1,3.18,2.68,4.33
COc1cc(F)c2ncc(Cl)c(CCN3CCC(NCc4ccc5c(n4)NC(=O)CO5)CC3)c2c1,3.28,4.15,-1.5
CC(C)CNC(=O)c1cncc(-c2cccc(CNC3Cc4ccccc4C3)c2)c1,10.7,6.1,6.4
COc1ccc(CCN(C)CCCOc2ccc(NC(=O)COc3cccc4sc5ccccc5c(=O)c34)cc2)cc1OC,-2.54,-2.87,-0.2
c1ccc(CN2CCN(CCCCNc3c4ccccc4nc4ccccc34)CC2)cc1,31.7,37.9,19.4
CC(C)c1ccc(NS(=O)(=O)c2cccc(C(=O)NC3CCN(CC4CCCCC4)CC3)c2)cc1,3.07,1.15,1.74
Cc1cc(-c2ccc(CNCCc3cccs3)cc2)ccc1S(=O)(=O)NCc1ccccc1,13,17.3,8.49
O=C(N[C@@H](CC1CCCCC1)C(=O)NC1CCCc2ccccc21)c1ccc(O)c(-c2cccc(C(F)(F)F)c2)c1 (stereo partly drawn),4.07,1.73,2.66
COc1ccc(NC(=O)[C@H](Cc2ccccc2)Nc2cc(C)nc(NCCc3ccccn3)n2)cc1,4.73,5.3,-0.86
O=C1CC(C(=O)O)CC(=O)N1,-3.7,-2.75,-0.61
Cc1cc(OCCCN2CCCC2)ccc1NC(=O)COc1ccc(Cl)cc1C(=O)c1cc(C#N)cc(C(F)(F)F)c1,73,11.6,10.3
Cc1cc(N(C)C2CCN(C)C2)nc(Nc2ccccc2Cl)n1 (stereo not drawn),1.12,2.69,2.94
CN1CCCC(CN2CCN(Cc3ccc(-c4ccc(-c5nc6ccccc6[nH]5)cc4)cc3)CC2)C1 (stereo not drawn),13,15.9,7.8
c1ccc(CN2CCC(Nc3ccc(-c4c[nH]nc4-c4ccccn4)nc3)CC2)cc1,4.32,4.84,4.12
CC(=O)Nc1cccc(C(=O)Nc2cccc(-c3ccc(-c4nc5cc(F)ccc5[nH]4)s3)c2)c1,2.81,3.63,0.19
CN1CCC(C(=O)Nc2ccc(-c3ccc(-c4nc5cc(C(F)(F)F)ccc5[nH]4)s3)cc2)CC1,-0.08,0.49,-0.16
